The panel holds about 79,000 compounds, 15% with a hit somewhere; the sample as a whole holds those more often. Active and inactive are the calls of the source. No stated cut-off is given here; in the data, active means growth inhibition above about 70%; inactive means the rest.
Key:
[1] = NCI Yeast Anticancer Drug Screen. Data for the wt2 strain (AID 169);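 further: 0% = growth of vehicle-treated yeast cultures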; conditions: S. cerevisiae wt2 strain growth inhibition, hits give high values
Method in brief: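 This strain belongs to a panel of yeast strains with defined genetic alterations in DNA damage repair or cell cycle control. Compounds are applied, and growth inhibition is measured against vehicle-treated cultures.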

[2] = NCI Yeast Anticancer Drug Screen. Data for the mlh1 strain (AID 171);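 further: 0% = growth of vehicle-treated control cultures of the same strain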; conditions: S. cerevisiae mlh1 strain growth inhibition, hits give high values
Method in brief: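 Growth of the mutant yeast strain after compound exposure, expressed as inhibition relative to vehicle-only controls.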

[3] = NCI Yeast Anticancer Drug Screen. Data for the sgs1 strain (AID 173);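 further: 0% = growth of vehicle-only control cultures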; conditions: S. cerevisiae sgs1 mutant, hits give high values
Method in brief: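 Growth of a yeast strain bearing a defined genetic alteration is measured after compound treatment. Inhibition is expressed relative to vehicle-only controls.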

[4] = NCI Yeast Anticancer Drug Screen. Data for the mlh1 rad18 strain (AID 175); conditions: S. cerevisiae mlh1 rad18 strain growth inhibition, hits give high values
Method in brief: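 Read-out is yeast growth inhibition, calculated against vehicle-only controls. The compound was applied to a strain engineered with DNA damage repair alterations.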

[5] = NCI Yeast Anticancer Drug Screen. Data for the rad18 strain (AID 177); conditions: S. cerevisiae rad18 mutant growth inhibition, hits give high values
Method in brief: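 Growth of the mutant yeast strain after compound exposure, normalised to vehicle-only cultures.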

[6] = NCI Yeast Anticancer Drug Screen. Data for the rad52 strain (AID 147);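 further: 0% = growth of vehicle-treated control cultures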; conditions: S. cerevisiae rad52 mutant growth inhibition, hits give high values
Method in brief: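 Compounds are applied to a genetically defined yeast strain lacking normal DNA damage repair, and inhibition of growth is expressed relative to cultures given vehicle only.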

[7] = NCI Yeast Anticancer Drug Screen. Data for the wt1 strain (AID 149);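 further: 0% = growth of vehicle-treated wt1 cultures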; conditions: S. cerevisiae wt1 strain (SPY 50644) growth inhibition, hits give high values
Method in brief: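 Yeast wt1 strain exposed to compounds; growth inhibition measured relative to vehicle-treated controls.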

[8] = NCI Yeast Anticancer Drug Screen. Data for the rad50EPP+ strain (AID 151);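 further: 0% = growth of vehicle-treated control cultures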; conditions: S. cerevisiae rad50 mutant strain, hits give high values
Method in brief: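 Compounds were applied to the rad50EPP+ yeast strain, which bears a defined DNA repair alteration, and growth inhibition was determined relative to vehicle-treated cultures.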

[9] = NCI Yeast Anticancer Drug Screen. Data for the mgt1 strain (AID 153); conditions: S. cerevisiae mgt1 mutant growth inhibition, hits give high values
Method in brief: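 Strain: mgt1 yeast, one of a set carrying defined DNA damage repair or cell cycle control alterations. Compound-treated growth compared with vehicle.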

[10] = NCI Yeast Anticancer Drug Screen. Data for the rad50 strain (AID 155);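 further: 0% = growth of vehicle-only cultures of the same strain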; conditions: S. cerevisiae rad50 strain growth inhibition, hits give high values
Method in brief: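 Yeast carrying a defined DNA repair defect were exposed to test compounds, and growth was compared with vehicle-treated controls to give percent inhibition.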

[11] = NCI Yeast Anticancer Drug Screen. Data for the mec2-1 strain (AID 157); conditions: S. cerevisiae mec2-1 strain, hits give high values
Method in brief: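 Strain: mec2-1 (DNA repair/cell cycle alteration). Compound exposure, then growth measured; inhibition expressed relative to vehicle.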

[12] = NCI Yeast Anticancer Drug Screen. Data for the rad14 strain (AID 159);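 further: 0% = growth of vehicle-treated control cultures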; conditions: S. cerevisiae rad14 strain growth inhibition, hits give high values
Method in brief: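 Yeast cells carrying a defined DNA-repair defect were exposed to compounds, and growth inhibition was calculated relative to vehicle-treated control cultures.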

[13] = NCI Yeast Anticancer Drug Screen. Data for the sgs1 mgt1 strain (AID 161);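 further: 0% = growth of cultures given vehicle only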; conditions: S. cerevisiae sgs1 mgt1 strain, hits give high values
Method in brief: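 Mutant yeast exposed to compound; growth scored against vehicle-only wells.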

[14] = NCI Yeast Anticancer Drug Screen. Data for the CLN2oe strain (AID 163);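 further: 0% = growth of vehicle-only control cultures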; conditions: S. cerevisiae CLN2oe strain, hits give high values
Method in brief: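 Growth of a genetically modified yeast strain is measured after compound exposure and compared with cultures given vehicle alone.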

[15] = NCI Yeast Anticancer Drug Screen. Data for the cln2 rad14 strain (AID 165);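 further: 0% = growth equal to vehicle treated cultures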; conditions: S. cerevisiae cln2 rad14 strain, hits give high values
Method in brief: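 Compounds are applied to the cln2 rad14 yeast strain, and growth is then compared with that of vehicle-treated cultures to give inhibition.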

[16] = NCI Yeast Anticancer Drug Screen. Data for the bub3 strain (AID 167); conditions: S. cerevisiae bub3 mutant strain, hits give high values
Method in brief: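 Compounds were applied to a genetically altered yeast strain carrying a cell-cycle control defect. Growth inhibition was scored against vehicle-treated controls.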

[17] = at 5.0 µM (retest, dose inferred, filed as 0.5)
[18] = at 50.0 µM (retest, dose inferred, filed as 5.0)

Measured: growth inhibition

CN1C(=O)c2ccc3ccccc3c2C1=O
inactive: [1]; at 1.2 µM 2% | [1]; at 3.7 µM 3% | [1]; at 11.0 µM 12% | [1]; at 33.0 µM 24% | [1]; at 100.0 µM 39% | [2]; at 1.2 µM 2% | [2]; at 3.7 µM 3% | [2]; at 11.0 µM 22% | [2]; at 33.0 µM 29% | [2]; at 100.0 µM 27% | [3]; at 1.2 µM 0% | [3]; at 3.7 µM 1% | [3]; at 11.0 µM 14% | [3]; at 33.0 µM 25% | [3]; at 100.0 µM 42% | [4]; [17] -25% | [4]; [18] 40% | [4]; at 50.0 µM 23.3% | [5]; at 1.2 µM 6% | [5]; at 3.7 µM 15% | [5]; at 11.0 µM 45% | [5]; at 33.0 µM 39% | [5]; at 100.0 µM 35%

CCOC(=O)/C(=C\c1ccc(C#N)cc1)C(C)=O
inactive: [6]; at 1.2 µM -40% | [6]; at 3.7 µM -32% | [6]; at 11.0 µM -4% | [7]; at 1.2 µM -15% | [7]; at 3.7 µM 6% | [7]; at 11.0 µM 9% | [8]; at 1.2 µM -8% | [8]; at 3.7 µM 24% | [8]; at 11.0 µM 40% | [9]; at 1.2 µM -23% | [9]; at 3.7 µM -4% | [9]; at 11.0 µM 38% | [10]; at 1.2 µM -9% | [10]; at 3.7 µM 7% | [10]; [17] 36% | [10]; at 11.0 µM 31% | [11]; at 1.2 µM -36% | [11]; at 3.7 µM -27% | [11]; [17] -11% | [11]; at 11.0 µM 13% | [12]; at 1.2 µM -4% | [12]; at 3.7 µM 1% | [12]; at 11.0 µM 15% | [13]; [17] 25% | [14]; at 1.2 µM -20% | [14]; at 3.7 µM -27% | [14]; at 11.0 µM 3% | [15]; [17] 13% | [15]; at 50.0 µM 38.2% | [16]; at 1.2 µM 1% | [16]; at 3.7 µM 3% | [16]; [17] 29% | [16]; at 11.0 µM 58% | [1]; at 1.2 µM -37% | [1]; at 3.7 µM -18% | [1]; at 11.0 µM 18% | [2]; at 1.2 µM 0% | [2]; at 3.7 µM 26% | [2]; at 11.0 µM 69% | [3]; at 1.2 µM -18% | [3]; at 3.7 µM -6% | [3]; at 11.0 µM 25% | [4]; [17] -9% | [5]; at 1.2 µM -30% | [5]; at 3.7 µM 7% | [5]; at 11.0 µM 23%
active: [6]; at 33.0 µM 86% | [6]; at 100.0 µM 99% | [7]; at 33.0 µM 84% | [7]; at 100.0 µM 98% | [8]; at 33.0 µM 84% | [8]; at 100.0 µM 98% | [9]; at 33.0 µM 95% | [9]; at 100.0 µM 99% | [10]; at 33.0 µM 91% | [10]; [18] 94% | [10]; at 50.0 µM 88.8% | [10]; at 100.0 µM 99% | [11]; at 33.0 µM 92% | [11]; [18] 98% | [11]; at 50.0 µM 81.3% | [11]; at 100.0 µM 98% | [12]; at 33.0 µM 95% | [12]; at 100.0 µM 99% | [13]; [18] 94% | [13]; at 50.0 µM 92% | [14]; at 33.0 µM 87% | [14]; at 100.0 µM 99% | [15]; [18] 94% | [16]; at 33.0 µM 98% | [16]; [18] 99% | [16]; at 50.0 µM 81.2% | [16]; at 100.0 µM 99% | [1]; at 33.0 µM 93% | [1]; at 100.0 µM 99% | [2]; at 33.0 µM 98% | [2]; at 100.0 µM 98% | [3]; at 33.0 µM 93% | [3]; at 100.0 µM 98% | [4]; [18] 97% | [4]; at 50.0 µM 90% | [5]; at 33.0 µM 88% | [5]; at 100.0 µM 98%

Cc1cccc[n+]1C1CCc2c(ccc3ccccc23)C1=O (centres undefined)
active: [6]; at 100.0 µM 70% | [10]; at 50.0 µM 74.9% | [11]; [18] 70% | [11]; at 50.0 µM 74.3% | [13]; at 50.0 µM 93.3% | [16]; [18] 70% | [16]; at 50.0 µM 98.2% | [16]; at 100.0 µM 72% | [4]; [18] 73% | [4]; at 50.0 µM 89.7% | [5]; at 100.0 µM 79%
inactive: [6]; at 1.2 µM 5% | [6]; at 3.7 µM 2% | [6]; at 11.0 µM 1% | [6]; at 33.0 µM 14% | [7]; at 1.2 µM -2% | [7]; at 3.7 µM -4% | [7]; at 11.0 µM -1% | [7]; at 33.0 µM -3% | [7]; at 100.0 µM 13% | [8]; at 1.2 µM 6% | [8]; at 3.7 µM 9% | [8]; at 11.0 µM 8% | [8]; at 33.0 µM 37% | [8]; at 100.0 µM 63% | [9]; at 1.2 µM -4% | [9]; at 3.7 µM 2% | [9]; at 11.0 µM 0% | [9]; at 33.0 µM 2% | [9]; at 100.0 µM 35% | [10]; at 1.2 µM 5% | [10]; at 3.7 µM 2% | [10]; [17] -1% | [10]; at 11.0 µM 0% | [10]; at 33.0 µM 16% | [10]; [18] 40% | [10]; at 100.0 µM 68% | [11]; at 1.2 µM -1% | [11]; at 3.7 µM -4% | [11]; [17] 2% | [11]; at 11.0 µM -1% | [11]; at 33.0 µM 2% | [11]; at 100.0 µM 62% | [12]; at 1.2 µM 4% | [12]; at 3.7 µM 2% | [12]; at 11.0 µM 3% | [12]; at 33.0 µM 12% | [12]; at 100.0 µM 61% | [13]; [17] 3% | [13]; [18] 55% | [14]; at 1.2 µM -6% | [14]; at 3.7 µM -3% | [14]; at 11.0 µM -5% | [14]; at 33.0 µM -1% | [14]; at 100.0 µM 48% | [15]; [17] 0% | [15]; [18] 26% | [15]; at 50.0 µM 26.6% | [16]; at 1.2 µM -2% | [16]; at 3.7 µM 0% | [16]; [17] -4% | [16]; at 11.0 µM 3% | [16]; at 33.0 µM 18% | [1]; at 1.2 µM -6% | [1]; at 3.7 µM -8% | [1]; at 11.0 µM -11% | [1]; at 33.0 µM -9% | [1]; at 100.0 µM 65% | [2]; at 1.2 µM 2% | [2]; at 3.7 µM 1% | [2]; at 11.0 µM 2% | [2]; at 33.0 µM 10% | [2]; at 100.0 µM 68% | [3]; at 1.2 µM -14% | [3]; at 3.7 µM -6% | [3]; at 11.0 µM -26% | [3]; at 33.0 µM -5% | [3]; at 100.0 µM 69% | [4]; [17] 2% | [5]; at 1.2 µM 2% | [5]; at 3.7 µM 3% | [5]; at 11.0 µM 2% | [5]; at 33.0 µM 6%

— PubChem BioAssay (NCI)
